Compounds without any hit were thinned out: in the full panel of roughly 83,000, 20% have a hit.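 For each line, cells grew in 96-well plates with the test compound present at a single concentration for 48 hours.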 Values without a mark were called inactive. The source made the active and inactive calls. The calls were made as follows: active = growth percent below 10; inactive = the rest.

This is an account of results in PubChem BioAssay (NCI).

Assay in all cases: NCI-60 one-dose screen, 48 h (100 = growth as untreated, 0 = no growth, -100 = all killed)
Holding throughout (details): 10 µM unless noted

The test system of experiment [1] is SR leukemia.
The subject of experiment [2] is RPMI-8226 leukemia.
The test system of experiment [3] is OVCAR-8 ovarian.
The subject of experiment [4] is OVCAR-5 ovarian.
Experiment [5] concerns OVCAR-4 ovarian.
In experiment [6] the test system is SK-OV-3 ovarian.
In experiment [7] the test system is OVCAR-3 ovarian.
Experiment [8] deals with HS 578T breast.
Experiment [9] deals with T-47D breast.
In experiment [10] the test system is BT-549 breast.
For experiment [11], the system named is MDA-MB-435 melanoma.
For experiment [12], the system named is SW-620 colon.
The subject of experiment [13] is MCF7 breast.
For experiment [14], the system named is HCT-116 colon.
Experiment [15] concerns HCC-2998 colon.
In experiment [16] the test system is KM12 colon.
The subject of experiment [17] is IGROV1 ovarian.
Experiment [18] concerns NCI/ADR-RES ovarian.

`COC[C@]12CC[C@@H](C)[C@H](C)[C@H]1C1=CC[C@@H]3[C@@]4(C)CCCNC(C)(C)[C@@H]4CC[C@@]3(C)[C@]1(C)CC2`: the growth in experiment [1] is -3.33% (active); in experiment [2], 2.86% (active); in experiment [3] it was 62.4%; in experiment [4], 61.6%; in [5], 38%; in experiment [6], 85.4%. For the same compound, the growth in experiment [7] was 41.4%; in [8], 74.3%; in [9], 39.8%; in experiment [10] it was 66.1%; in [11] it was 9.61% (active); in experiment [12] it was -42.1% (active). The growth in experiment [13] was -33.2% (active); in experiment [14], 5.39% (active); in [15] it was 20.1%; in experiment [16] it was 19.3%.

For `c1ccc(-c2n(Cc3ccc4ccccc4c3)c3c4ccccc4c4ccccc4c3[n+]2Cc2ccc3ccccc3c2)cc1`, the growth in [1] is -44.4% (active); in experiment [2], -35.1% (active); in experiment [3] it was -69.1% (active); in experiment [4], -90.3% (active); in experiment [5], -73.4% (active); in [17] it was -74.7% (active). Besides, the growth in [7] was -90.8% (active); in [8], -42.9% (active); in experiment [18], -4.33% (active); in experiment [9], -41.7% (active); in experiment [10], -69.9% (active); in experiment [11], -85.4% (active). Also, the growth in experiment [12] is -75.4% (active); in [13] it was -75% (active); in experiment [14], -61.6% (active); in [15], -90.8% (active); in [16] it was -85.5% (active).

In the case of `CN1CCN(Cc2ccc(NC(=O)c3cncc(C#Cc4cnc5ccc(O[C@H]6CCOC6)nn45)c3)cc2C(F)(F)F)CC1`, the growth was -22.8% (active) in [1]; -15.3% (active) in experiment [2]; -72.6% (active) in experiment [3]; -62.5% (active) in experiment [4]; -58.9% (active) in experiment [5]; -26% (active) in experiment [6]. The growth in experiment [8] was -34.1% (active); in [18], -30.9% (active); in experiment [9], 16.2%; in experiment [10], -33.9% (active); in experiment [11], -86.8% (active); in [12] it was -32.4% (active). For the same compound, the growth in [13] is -62.6% (active); in [14], -88.1% (active); in experiment [15] it was -61.3% (active); in [16] it was -52.3% (active).

On to `COc1ccc(OC)c(NC2=C(Cl)C(=O)C(C)=C(C)C2=O)c1`, for which the growth in experiment [1] was 96.5%; in experiment [2], 65.9%; in experiment [3], 95.6%; in [4], 109%; in experiment [5], 55.5%; in experiment [17] it was 89.6%. Further, the growth in [7] was 92.3%; in experiment [8], 92.8%; in experiment [18] it was 96.8%; in [9] it was -5.07% (active); in [10], 102%; in experiment [11], 106%. Also, the growth in experiment [12] is 98.8%; in [13] it was 80.5%; in experiment [14], 57.6%; in experiment [15], 108%; in experiment [16] it was 93.8%.

Regarding `O=C(NNc1nc2cc(F)cc(F)c2n2cccc12)c1ncccn1`, the growth was 13.2% in [1]; 12.7% in experiment [2]; 16.7% in [3]; 40.5% in experiment [4]; 20.9% in experiment [5]; 14% in [17]. For the same compound, the growth is 16.3% in experiment [7]; 42.8% in [8]; -1.21% (active) in experiment [18]; 3.06% (active) in experiment [9]; 20.6% in experiment [10]; 24.6% in experiment [11]. In addition, the growth in experiment [12] was 21.6%; in [13], 9.91% (active); in [14], 20.1%; in [15], 51.9%; in experiment [16] it was 22.3%.

Consider `NS(=O)(=O)c1ccc(-n2cc(CC=O)nn2)cc1`, for which the growth in [1] was 101%; in experiment [2], 109%; in experiment [3], 106%; in experiment [4], 104%; in experiment [5] it was 101%; in experiment [17], 102%. Besides, the growth was 109% in experiment [7]; 104% in experiment [8]; 104% in [18]; 102% in experiment [9]; 111% in [10]; 102% in experiment [11]. The growth was 109% in experiment [12]; 93.6% in [13]; 108% in experiment [14]; 97.9% in [15]; 112% in [16].

On to `C=C(C)[C@@H]1CC[C@]2(C(=O)ON)CC[C@]3(C)[C@H](CC[C@@H]4[C@@]5(C)C/C(=C/c6ccc(Br)cc6)C(=O)C(C)(C)[C@@H]5CC[C@]43C)[C@@H]12`, for which the growth in experiment [1] is 76.2%; in experiment [2], 62.2%; in experiment [3], 68.7%; in experiment [4], 86.5%; in experiment [5] it was 75.5%; in experiment [6], 98.6%. Besides, the growth in experiment [7] was 78%; in [8], 88.2%; in [18], 74.9%; in experiment [9] it was 49.4%; in experiment [10] it was 96.9%; in [11], 81.1%. Further, the growth in [12] was 81.7%; in [13], 44.9%; in [14], 48.6%; in experiment [15], 82.9%; in [16], 69.9%.

Turning to `COc1ccc(/C=N/Nc2nc(N/N=C/c3ccc(OC)cc3O)nc(N3CCOCC3)n2)c(O)c1`, the growth is 27.4% in experiment [1]; 41.7% in experiment [2]; 69.1% in [3]; 68.1% in experiment [4]; 63.1% in experiment [5]; 51.1% in experiment [17]. For the same compound, the growth in experiment [7] was 19.1%; in [8] it was 77.7%; in experiment [18], 23.1%; in experiment [9], 42.4%; in experiment [10] it was 90.3%; in [11], 81%. In addition, the growth in experiment [12] was 36.3%; in experiment [13] it was 51.7%; in experiment [14] it was 34.4%; in experiment [15] it was 81.1%; in experiment [16], 51.4%.

For `CCN(CC)CCN1C(=O)c2c(c3c4cc(Br)ccc4[nH]c3c3ccc4ccccc4c23)C1=O`, the growth in experiment [1] is -24.6% (active); in experiment [2], -42.4% (active); in experiment [3], -58.2% (active); in experiment [4], -95.2% (active); in experiment [5] it was 36.6%; in [6] it was 61.9%. Moreover, the growth is -4.17% (active) in experiment [8]; -34.5% (active) in experiment [9]; 61.8% in [10]; -94.7% (active) in experiment [11]; -61.6% (active) in experiment [12]; -80% (active) in [13]. Moreover, the figures for the growth in [14] and in experiment [15] were -80.1% (active) and -89.5% (active), respectively.
